Active and inactive are the calls of the source.
Columns and labels:
Albumin (Bos taurus) = Albumin (Bos taurus) (UniProt P02769); experiment: bovine serum albumin binders on microarray, profiling panel, artefact control for SMM control protein annotation, biochemical, small-molecule microarray, Alexa647 label, 635/667 nm fluorescence (AID 1118); settings: BSA-A647 binding, fluorescence 635 nm, higher = more signal;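 further: score merges 667 nm emission intensity and signal-to-noise per printed compound spot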
Chain of Albumin (Bos taurus) (P02769 whole entry, looked up): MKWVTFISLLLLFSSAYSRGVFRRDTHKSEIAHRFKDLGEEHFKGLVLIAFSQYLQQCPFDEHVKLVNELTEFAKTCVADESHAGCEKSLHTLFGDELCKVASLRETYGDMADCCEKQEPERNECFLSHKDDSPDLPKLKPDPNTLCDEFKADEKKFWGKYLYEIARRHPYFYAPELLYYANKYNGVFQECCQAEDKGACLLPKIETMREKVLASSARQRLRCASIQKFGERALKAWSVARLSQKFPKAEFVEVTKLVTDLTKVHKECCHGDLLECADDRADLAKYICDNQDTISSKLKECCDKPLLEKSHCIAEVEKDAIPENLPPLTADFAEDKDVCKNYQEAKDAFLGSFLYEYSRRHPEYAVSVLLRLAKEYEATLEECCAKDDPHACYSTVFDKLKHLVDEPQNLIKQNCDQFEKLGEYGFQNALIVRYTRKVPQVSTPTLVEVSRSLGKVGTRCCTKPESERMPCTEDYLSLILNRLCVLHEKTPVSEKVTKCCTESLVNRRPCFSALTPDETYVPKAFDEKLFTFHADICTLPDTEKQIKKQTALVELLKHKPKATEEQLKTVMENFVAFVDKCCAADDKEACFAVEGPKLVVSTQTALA

[1] = small-molecule microarray binders of probe aXIP, primary screen, biochemical, NeuroSMM set, 635/667 nm fluorescence (AID 1119); settings: higher = more signal, called active from +8 up or from −8 down;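 further: probe is the protein aXip251-270 applied at 1 µg/mL to compound-printed slides; binding of probe to printed compounds measured as 667 nm fluorescence plus signal to noise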
[2] = small-molecule binders of probe aNOTCH3, primary screen, biochemical, small-molecule microarray, 635/667 nm fluorescence (AID 1120); settings: higher = more signal;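 further: probe is a biotin-tagged antibody raised against NOTCH3 rather than NOTCH3 protein; score merges spot fluorescence near 667 nm with spot signal to noise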
[3] = small-molecule binders of probe aNOTCH2, primary screen, biochemical, small-molecule microarray, 635/667 nm fluorescence (AID 1121); settings: higher = more signal;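 further: score merges feature fluorescence read at 667 nm with its signal to noise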
[4] = target: Carbonic anhydrase 2 (Homo sapiens) (UniProt P00918); experiment: CAII small-molecule binders, profiling panel, biochemical, small-molecule microarray, Alexa647-labelled CAII (AID 1122); settings: CAII-A647 binding fluorescence, higher = more signal
[5] = COS7 lysate on small-molecule microarray, probe aHis, 635 nm (AID 1123); settings: COS7 cell lysate, fluorescence, higher = more signal;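 further: z-score combines 667nm fluorescence intensity with signal-to-noise per printed compound spot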
[6] = compound binding in COS7 lysate, probe aLAP1, primary screen, cell lysate, small-molecule microarray (AID 1124); settings: probe aLAP1, fluorescence, higher = more signal;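 further: lysate comes from COS7 cells expressing LAP1 and is applied at 0.3 µg/mL; score merges spot fluorescence near 667 nm with signal-to-noise over triplicate slides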
Sam68 (KHDRBS1) = experiment: Sam68 small-molecule binders, primary screen, biochemical, small-molecule microarray, 635 nm fluorescence (AID 1125); settings: small-molecule microarray binding, higher = more signal;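 further: score merges 667 nm channel intensity with signal to noise over triplicate slides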
[7] = system: Chordin-like protein 2 (CHRDL2); experiment: CHRDL2 small-molecule binders, primary screen, biochemical, small-molecule microarray, 635 nm fluorescence (AID 1126); settings: small-molecule microarray binding, fluorescence 635 nm; higher = more signal;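 further: printed compound slides probed with Chrdl2 protein at 4 µg/mL for 1 h at 4 C; score merges 667 nm emission intensity with signal to noise over three replicate slides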
[8] = target: Concanavalin-A (Canavalia ensiformis) (UniProt P02866); experiment: ConA small-molecule binders, primary screen, artefact control for SMM control protein annotation, biochemical, small-molecule microarray, Alexa647 label, 635 nm (AID 1127); settings: ConA-A647 binding fluorescence, higher = more signal;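 further: z combines 667 nm emission intensity with signal-to-noise across three replicate slides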
Chain of Concanavalin-A (Canavalia ensiformis) (P02866 whole entry, looked up): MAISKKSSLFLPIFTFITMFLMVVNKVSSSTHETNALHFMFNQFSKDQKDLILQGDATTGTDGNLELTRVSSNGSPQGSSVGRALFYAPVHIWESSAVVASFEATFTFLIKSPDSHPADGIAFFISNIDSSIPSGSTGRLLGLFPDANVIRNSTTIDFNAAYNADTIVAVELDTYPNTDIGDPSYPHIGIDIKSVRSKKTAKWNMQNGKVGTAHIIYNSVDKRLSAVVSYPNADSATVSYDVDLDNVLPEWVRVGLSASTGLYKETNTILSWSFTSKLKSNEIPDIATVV

[9] = anti-His antibody binders, primary screen, artefact control for SMM control protein annotation, biochemical, small-molecule microarray, 635 nm fluorescence (AID 1128); settings: anti-His Alexa647 antibody binding, higher = more signal;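 further: score merges feature fluorescence with signal-to-noise for each printed compound spot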
[10] = system: Human papillomavirus type 1a E7 protein (residues 1-88); experiment: HPV1a E7 small-molecule binders, primary screen, biochemical, small-molecule microarray, residues 1-88, 635 nm (AID 1129); settings: small-molecule microarray binding, fluorescence 635 nm; higher = more signal
[11] = target: Focal adhesion kinase 1 (Homo sapiens) (UniProt Q05397); experiment: small-molecule microarray binders of FAK, primary screen, biochemical, 635/667 nm fluorescence, BSA, DTT (AID 1130); settings: PTK2 binding, 635 nm fluorescence, higher = more signal;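 further: composite of spot emission at 667 nm and signal to noise over triplicate slides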
Chain of Focal adhesion kinase 1 (Homo sapiens) (Q05397 whole entry, looked up): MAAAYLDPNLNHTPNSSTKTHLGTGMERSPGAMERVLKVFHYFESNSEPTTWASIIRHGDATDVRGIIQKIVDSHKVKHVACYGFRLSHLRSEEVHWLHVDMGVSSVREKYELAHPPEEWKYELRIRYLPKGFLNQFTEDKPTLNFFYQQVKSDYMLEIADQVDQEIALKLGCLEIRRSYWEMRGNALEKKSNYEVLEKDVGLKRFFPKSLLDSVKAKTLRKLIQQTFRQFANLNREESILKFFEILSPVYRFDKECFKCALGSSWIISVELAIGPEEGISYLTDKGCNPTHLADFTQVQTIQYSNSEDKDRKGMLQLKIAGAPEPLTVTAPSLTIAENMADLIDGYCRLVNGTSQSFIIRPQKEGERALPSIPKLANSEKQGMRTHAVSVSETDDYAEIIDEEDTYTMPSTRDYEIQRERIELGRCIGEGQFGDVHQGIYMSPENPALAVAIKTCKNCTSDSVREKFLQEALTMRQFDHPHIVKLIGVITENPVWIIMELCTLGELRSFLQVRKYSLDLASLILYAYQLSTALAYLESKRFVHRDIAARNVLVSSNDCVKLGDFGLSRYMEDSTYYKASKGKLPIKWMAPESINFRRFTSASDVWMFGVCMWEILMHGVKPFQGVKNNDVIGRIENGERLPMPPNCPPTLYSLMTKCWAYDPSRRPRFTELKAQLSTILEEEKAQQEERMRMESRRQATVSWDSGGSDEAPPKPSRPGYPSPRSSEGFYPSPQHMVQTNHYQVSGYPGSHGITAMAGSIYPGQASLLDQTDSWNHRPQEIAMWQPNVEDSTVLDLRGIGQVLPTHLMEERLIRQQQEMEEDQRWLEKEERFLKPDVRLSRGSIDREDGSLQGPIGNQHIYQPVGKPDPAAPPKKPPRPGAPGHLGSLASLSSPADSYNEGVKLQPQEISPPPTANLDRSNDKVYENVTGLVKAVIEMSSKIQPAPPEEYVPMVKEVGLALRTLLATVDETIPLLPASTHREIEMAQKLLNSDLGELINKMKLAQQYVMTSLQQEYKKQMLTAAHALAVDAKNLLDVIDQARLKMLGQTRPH

[12] = system: Fibrinogen (Alexa647-labelled); experiment: fibrinogen binders on compound microarrays, profiling panel, artefact control for SMM control-protein annotation, biochemical, small-molecule microarray, 635/667 nm fluorescence (AID 1131); settings: fibrinogen-A647 binding fluorescence, higher = more signal;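 further: z-score merges 667 nm fluorescence with per-spot signal-to-noise over triplicate slides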
[13] = target: Follistatin (Homo sapiens) (UniProt P19883); experiment: follistatin binders on small-molecule microarrays, primary screen, biochemical, small-molecule microarray, 635/667 nm fluorescence (AID 1132); settings: FST binding, 635 nm fluorescence, higher = more signal
Chain of Follistatin (Homo sapiens) (P19883 whole entry, looked up): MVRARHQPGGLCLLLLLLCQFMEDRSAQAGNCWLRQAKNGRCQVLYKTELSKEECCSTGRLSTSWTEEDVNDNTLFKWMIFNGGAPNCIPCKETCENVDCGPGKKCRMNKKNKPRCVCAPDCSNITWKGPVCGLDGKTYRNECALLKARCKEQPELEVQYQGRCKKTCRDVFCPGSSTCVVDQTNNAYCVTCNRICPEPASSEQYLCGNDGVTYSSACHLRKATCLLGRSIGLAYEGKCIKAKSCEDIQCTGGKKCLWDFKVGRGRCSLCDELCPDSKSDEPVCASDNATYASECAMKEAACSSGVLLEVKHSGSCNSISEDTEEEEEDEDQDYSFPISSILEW

[14] = target: Fibroblast growth factor 2 (Homo sapiens) (UniProt P09038); experiment: FGF2 binders on small-molecule microarrays, primary screen, biochemical, small-molecule microarray, 635/667 nm fluorescence (AID 1133); settings: small-molecule microarray binding, FGF2, fluorescence 635/667; higher = more signal
Chain of Fibroblast growth factor 2 (Homo sapiens) (P09038 whole entry, looked up): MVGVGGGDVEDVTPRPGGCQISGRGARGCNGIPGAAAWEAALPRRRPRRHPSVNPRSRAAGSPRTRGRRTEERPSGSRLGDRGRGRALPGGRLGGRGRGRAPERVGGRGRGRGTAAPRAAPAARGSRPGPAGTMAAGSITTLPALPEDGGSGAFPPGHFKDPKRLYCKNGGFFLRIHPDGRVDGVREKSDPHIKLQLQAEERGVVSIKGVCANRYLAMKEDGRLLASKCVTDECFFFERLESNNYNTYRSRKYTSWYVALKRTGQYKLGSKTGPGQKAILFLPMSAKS

[15] = mitochondrial membrane potential change in A549 cells, profiling panel, cell-based, JC-1 fluorescence, basal, 24 h, 100 nL (AID 1138); settings: higher = more signal;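 further: A549 lung adenocarcinoma cells under basal conditions with no added stimulus; test concentration not given here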
Lefty1 = Lefty1 binders on small-molecule microarrays, primary screen, biochemical, small-molecule microarray, 635/667 nm fluorescence (AID 1139); settings: small-molecule microarray binding, fluorescence 635/667; higher = more signal
[16] = system: wheat germ agglutinin (Triticum aestivum), Alexa647-labelled; experiment: wheat germ agglutinin binders on compound microarrays, profiling panel, artefact control for SMM control-protein annotation, biochemical, small-molecule microarray, 635/667 nm fluorescence (AID 1140); settings: WGA-A647 binding, 635 nm fluorescence, higher = more signal;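 further: score merges 667 nm feature emission with signal to noise over triplicate slides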
[17] = target: Luciferin 4-monooxygenase (Photinus pyralis) (UniProt P08659); experiment: firefly luciferase enzyme inhibitors, primary screen, biochemical, luminescence, purified enzyme, 2006 set (AID 1141); settings: SteadyGlo luminescence, 30 min, higher = more signal, called active from +8 up or from −8 down;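 further: cell-free assay with purified firefly luciferase at 100 ng per well in PBS; test concentration not given here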
Chain of Luciferin 4-monooxygenase (Photinus pyralis) (P08659 whole entry, looked up): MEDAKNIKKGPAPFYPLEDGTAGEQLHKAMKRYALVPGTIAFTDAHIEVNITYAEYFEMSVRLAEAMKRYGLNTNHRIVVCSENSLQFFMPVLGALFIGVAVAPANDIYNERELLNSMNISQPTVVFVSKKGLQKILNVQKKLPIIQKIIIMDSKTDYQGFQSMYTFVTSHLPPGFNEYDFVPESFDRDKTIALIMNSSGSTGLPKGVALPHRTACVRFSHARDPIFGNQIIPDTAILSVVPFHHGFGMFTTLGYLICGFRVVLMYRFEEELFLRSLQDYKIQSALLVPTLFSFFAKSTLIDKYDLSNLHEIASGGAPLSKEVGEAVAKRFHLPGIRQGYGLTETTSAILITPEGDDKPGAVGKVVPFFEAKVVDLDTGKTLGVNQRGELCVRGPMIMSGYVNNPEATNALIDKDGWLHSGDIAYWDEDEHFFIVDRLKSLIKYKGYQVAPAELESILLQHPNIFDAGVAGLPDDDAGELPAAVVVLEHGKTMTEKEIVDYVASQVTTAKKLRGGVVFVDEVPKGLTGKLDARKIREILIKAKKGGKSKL

Row | Compound | composite z-score (Albumin (Bos taurus)) | composite Z-score [1] | composite z-score [2] | composite z-score [3] | composite z-score [4] | composite z-score [5] | composite z-score [6] | composite z-score (Sam68 (KHDRBS1)) | composite z-score [7] | composite z-score [8] | composite z-score [9] | composite z-score [10] | composite z-score [11] | composite z-score [12] | composite z-score [13] | composite z-score [14] | z-score [15] | composite z-score (Lefty1) | composite z-score [16] | z-score [17]
1 | O=C(NC1CC1)[C@@H]1c2ccccc2C(=O)N(C2CCCCC2)[C@H]1c1ccc(CO)cc1 | -0.0383 | 0.635 (inactive) | -0.214 | -0.136 | 0.554 | 2.64 | 1.99 | 0.454 | -0.696 | 0.332 | 1.86 | 1.15 | 0.498 | -0.518 | 0.27 | -0.027 | 0.116 | -0.413 | 0.063 | 0.0436 (inactive)
2 | CC(C)N1CC=CC23O[C@@H]4/C=C\CCCOC(=O)C4[C@H]2C(=O)N(C(C)CO)[C@@H]3C1=O (stereo not given in full) | -0.446 | 0.0835 (inactive) | -0.24 | -0.177 | 0.913 | 0.17 | -0.443 | -0.222 | -0.956 | -0.313 | -0.201 | -0.829 | -0.246 | -1.91 | -0.755 | -1.31 | 0.0728 | -0.246 | 0.33 | 0.281 (inactive)
3 | O=C(NCC(F)(F)F)[C@@H]1c2ccccc2C(=O)N(Cc2cc(C(F)(F)F)cc(C(F)(F)F)c2)[C@H]1c1ccc(CO)cc1 | 0.195 | -0.368 (inactive) | -0.154 | -0.0984 | 0.207 | 0.729 | 0.158 | 0.178 | 0.0632 | 0.209 | 3.22 | 0.0165 | 0.246 | -0.0773 | 0.647 | 0.295 | 1.89 | -0.26 | -0.352 | 0.839 (inactive)
4 | C[N+](C)(C)CCCC[C@@H]1NC(=O)[C@H]2C[C@@H](C(=O)O)[C@@H](c3ccc(O)cc3)N2C1=O | -0.804 | -0.55 (inactive) | -0.165 | -0.104 | 0.704 | 1.4 | 0.606 | 0.744 | 0.616 | 0.905 | 1.04 | 0.123 | -0.216 | -0.223 | 0.864 | 0.948 | 1.49 | 0.155 | -0.185 | -1.93 (inactive)
5 | CCOC(=O)C1=CCC(c2cccn2C(=O)OC(C)(C)C)N(S(=O)(=O)c2ccc(C)cc2)C1 (stereo not given) | 0.871 | 0.76 (inactive) | 0.17 | 0.0351 | 0.523 | 2.82 | 0.421 | 0.948 | 0.551 | 0.722 | 1.86 | 1.21 | 0.42 | 0.827 | 1.13 | 0.433 | 1.22 | 0.498 | 1.2 | -0.997 (inactive)
6 | CCCCC=C[C@@H](NC(=O)C(C)(C)C)c1ccccc1 | 0.743 | -0.424 (inactive) | 0.259 | -0.0769 | 0.509 | -0.0783 | 0.983 | 1.09 | -0.264 | 1.04 | 1.14 | 1.09 | 0.35 | 0.935 | 0.495 | -0.0812 | -2.82 | 0.302 | 0.814 | 1.76 (inactive)
7 | COc1ccc([Si](C)(C)[C@H]2[C@H](CCO)O[C@@]3(C(=O)N(Cc4ccccc4)c4ccc(NC(=O)[C@H](C)O)cc43)[C@@H]2C)cc1 | 0.639 | 0.393 (inactive) | 0.372 | -0.0274 | 0.48 | 2.28 | -0.298 | 0.463 | 0.0883 | 0.473 | 0.779 | 1.16 | 0.361 | 0.967 | 0.578 | -0.145 | -0.924 | 0.575 | 0.75 | -0.355 (inactive)
8 | COC(=O)C1=CC(CCCO)=CC(c2ccc(CN3CCCC3)cc2)N(C)C=C1C(=O)OC (stereo not given) | 0.935 | 1.22 (inactive) | -0.105 | 0.0334 | 0.866 | 1.72 | 0.181 | 1 | 0.164 | 0.361 | 1.73 | 0.821 | 0.111 | 1.01 | 0.468 | -0.232 | 0.915 | -0.079 | 1.01 | -0.208 (inactive)
9 | OCCCc1cc[n+](Cc2cc3c(cc2Br)OCO3)cc1 | 0.038 | -0.0354 (inactive) | 0.0785 | -0.112 | -0.213 | -0.608 | 0.324 | -0.724 | -0.418 | -1.9 | -0.874 | -1.86 | -0.719 | -1.64 | -0.528 | -0.333 | -0.0611 | -0.903 | -0.77 | -0.903 (inactive)
10 | CCCCCCCCCCC(O)C1C=CC2C(=O)N(C)C(=O)C2N1Nc1ccccc1 (stereo not given) | 0.0703 | 0.636 (inactive) | -0.0975 | -0.271 | -0.0594 | 0.907 | 0.478 | -1.52 | -1.84 | -0.834 | -0.901 | -0.339 | 0.365 | -0.624 | -1.68 | -1.84 | 0.172 | -1.75 | -0.848 | -0.319 (inactive)
11 | C=C[C@@H](CO)NS(=O)(=O)c1ccc(Br)cc1 | 0.225 | -0.67 (inactive) | -0.331 | -0.17 | -0.359 | -0.412 | -0.32 | -2.22 | 0.222 | -1.76 | -0.371 | -0.371 | 0.169 | -0.387 | 0.0216 | -0.446 | -0.297 | -0.809 | -0.448 | -1.23 (inactive)

From PubChem BioAssay
